This is one part of a sample in which hits are shown more often than they occur.
HIV RNase H inh-1: blocks HIV-1 RNase H cleavage of RNA/DNA duplex | P04585 | RT-RNase H RNA/DNA duplex cleavage, fluorescence | inhibition, % at 10 µM | 1.9% of 65,000 active | AID 565; in the data active = inhibition above about 50%
HIV RNase H inh-2: confirmation of HIV-1 reverse transcriptase RNase H inhibitors; Recombinant RT RNase H, fluorescent RNA/DNA duplex cleavage; inhibition, % at 10 µM; 39% of 1,000 active; shares compounds with HIV RNase H inh-1; in the data active = inhibition above about 48%; inconclusive = no clear call, values can overlap the other calls
* hit, by the source's call; ? = inconclusive.

SMILES | HIV RNase H inh-1 | others
Cc1cc2oc(=O)cc(COC(=O)c3cccc(N(C)C)c3)c2cc1C | 4
CCOC(=O)c1cc2sccc2n1CC(=O)c1ccc2c(c1)OCCO2 | -12
O=C(CSc1nc2ncccc2[nH]1)c1ccc(F)cc1 | 6
Cc1cc(NC(=O)CSc2ccc(-c3nc4cc(C)c(C)cc4[nH]3)cn2)no1 | 70* | HIV RNase H inh-2=72*
Cc1nc2cc(C(F)(F)F)ccc2n1C1CCN(CC(=O)NC(C)(C)C)CC1 | -10
Cc1ccc2cc(C#N)c(NCCNC(=O)C3CC3)nc2c1C | -31
O=C(Nc1ncc2c(n1)CC(c1ccco1)CC2=O)c1ccccc1 (configuration not stated) | -2
CCOC(=O)C(C)Sc1nc(-c2ccco2)cc(C(F)(F)F)c1C#N (configuration not stated) | 8
Cc1nc(-c2cccc(S(=O)(=O)N3CCOCC3)c2)cs1 | 78* | HIV RNase H inh-2=58*
CC1CCN(S(=O)(=O)c2ccc(NC(=O)Cn3nnc(-c4ccccc4F)n3)cc2)CC1 | 69* | HIV RNase H inh-2=39
O=C(NCC1CCCO1)c1sc(=S)n2c1[nH]c(=O)c1ccc(C(=O)N3CCCCC3)cc12 (configuration not stated) | -1
CN(C)CCCNc1oc(-c2cccc(Cl)c2)nc1C#N | -12
CCOc1cc(C(=O)CSc2nnc(CNc3ccc(Cl)cc3)o2)ccc1NC(=O)CC | 67* | HIV RNase H inh-2=14
CC(C)CN(C(=O)COC(=O)c1cc2ccccc2oc1=O)C1CCS(=O)(=O)C1 (configuration not stated) | 0
O=c1[nH]c2cc3c(cc2cc1CN(Cc1ccccc1)Cc1nnnn1Cc1ccco1)OCCO3 | 21
CC1(C)CC(CC(=O)O)(c2ccccc2)CCO1 (configuration not stated) | 2
CCC(C)OC(=O)c1[nH]c2c(c1C)C(=O)CC(c1ccc(N(C)C)cc1)C2 (configuration not stated) | -1
COCCCn1c(SCC(=O)OC2CCCCC2)nnc1-c1ccco1 | -3
Cc1cc2n(n1)C(c1ccccc1Cl)Nc1ccccc1-2 (configuration not stated) | -13
COc1c(C)cccc1C(=O)Nc1cc(-c2nn3c(C)nnc3s2)ccc1C | -10
CCOc1ccccc1NC(=O)c1c(NC(=O)CNCc2ccco2)sc2c1CCC2 | 72*
O=C(O)c1cc2ccccc2n1-c1ccccc1 | -10
O=C(CSc1nnc(CNc2ccccc2)o1)c1ccc2c(c1)OCCO2 | -81
O=C(CN(Cc1cccs1)C(=O)CNC(=O)c1ccco1)NC1CCCCC1 | -9
CC(=O)Nc1nc2ccc(-c3nc4ccccc4o3)cc2s1 | -7
SMILES | HIV RNase H inh-1 | others
N#Cc1c(SCC(=O)Nc2nccs2)nc2c(c1-c1ccco1)CCCC2 | 82* | HIV RNase H inh-2=61*
COc1ccc(OC)c(Nc2nc(-c3sc(N)nc3C)cs2)c1 | 26
CC(C)Cn1c(=O)c(C(=O)Nc2cnccn2)c(O)c2ccccc21 | -12
COc1ccc(C2C(C#N)=C(N)OC3=C2C(=O)CC(C)(C)C3)c(OC)c1OC (configuration not stated) | -9
CC(C)N(Cc1nc(-c2ccccc2)no1)C(=O)CN(C)S(=O)(=O)c1ccccc1 | -11
CC/C(=C\C(=O)c1cccnc1)Nc1ccc(C)c(C)c1 | -24
CCCCOC(=O)Nc1ccc(S(=O)(=O)Nc2cc(C)nc(C)n2)cc1 | -2
CCCC(=O)Nc1cc(C)c2c(=O)oc3ccccc3c2n1 | -18
COc1cccc2c1NC(C(=O)O)C1CC=CC21 (configuration not stated) | -3
CN1C(=O)CC(N2CCC(c3nc4ccccc4[nH]3)CC2)C1=O (configuration not stated) | -1
COC(=O)c1c(NC(=O)c2ccc(Br)o2)sc(C)c1C | 74* | HIV RNase H inh-2=1
O=C(O)CSc1nnc(Cn2cnc3ccccc32)n1CCc1ccccc1 | 1
CCCOc1c(OC)cccc1C1CC(=O)Nc2cc(OC)c(OC)c(OC)c21 (configuration not stated) | 66* | HIV RNase H inh-2=35
Cc1cc(SCc2ccccc2)nc(=O)[nH]1 | -16
Cc1cccc(OCC(=O)Nc2ccc(N3CCCC3)cc2)c1C | 8
Cc1ccsc1C(=O)OCC(=O)Nc1sccc1C(N)=O | -25
Nc1ncnc2nc(SCc3ccccc3)[nH]c12 | -4
Cc1ccc2nc(SCC(=O)Nc3cc(C)on3)[nH]c2c1 | -2
COc1ccccc1C(=O)Nc1nnc(-c2ccc3c(c2)CCCC3)o1 | -31
O=C(CP(=O)(c1ccccc1)c1ccccc1)Nn1cnnc1 | -9
CS(=O)(=O)N1CCC(C(=O)c2cccc(Cl)c2)CC1 | 2
CCOC(=O)C1CCN(S(=O)(=O)c2cccc(-c3csc(C)n3)c2)CC1 | 23
CC(C)Cn1c(SCC(=O)NC(=O)Nc2ccc3c(c2)OCCO3)nc2ccccc2c1=O | 92* | HIV RNase H inh-2=54*
O=C1NC2NC(=O)N(C(Cc3ccccc3)C(=O)O)C2N1 (configuration not stated) | 1
Cc1cc(C)nc(SCC(=O)N2CCCCC2)n1 | -30
SMILES | HIV RNase H inh-1 | others
Cc1cccc(OCc2nnc(SCC(=O)N3CCCC3)n2C)c1 | -16
CCN1CCN(c2nc(SC)nc3sc4c(c23)CC(C)(C)OC4)CC1 | -5
Cc1ccc(-c2cc(C(=O)NCc3ccco3)c3ccccc3n2)o1 | -19
COc1ccc(C(=O)NCCCn2ccnc2)cc1 | -9
COc1ccc(-c2nn3c(C4CCCCC4)nnc3s2)cc1OC | 37
CCOC(=O)C1=C(C)N2C(=C(C#N)[C@@H]1c1ccc(C(=O)OC)cc1)SC[C@@]2(O)C(C)(C)C | 13
Cc1cc(Nc2ccc(C)c(C)c2)n2nc(C)nc2n1 | -8
CCOC(=O)c1c2c(c(=S)n(-c3ccccc3)c1N)CCC2 | 9
COc1cccc(-c2nc(CS(=O)CC(=O)NCc3ccccc3Cl)c(C)o2)c1 (configuration not stated) | -7
CCOc1ccc(-c2nnc(N(CC)C(=O)C3CCC3)s2)cc1 | 66* | HIV RNase H inh-2=1
COc1cccc(C(=O)CN2C(=O)C(C)(C)Oc3ccc(C(=O)N4CCCCCC4)cc32)c1 | 2
O=C(c1ccc2c3c(cccc13)CC2)N1CCOCC1 | 6
Nc1sc2c(c1C(=O)NC1CCS(=O)(=O)C1)CCCC2 (configuration not stated) | 66* | HIV RNase H inh-2=26
COc1cccc(N2C(=O)CC(N3CCC(C(N)=O)(N4CCCCC4)CC3)C2=O)c1 (configuration not stated) | 14
Cc1ccc(-c2csc(NC(=O)c3cccc(N4C(=O)CCC4=O)c3)n2)o1 | 57* | HIV RNase H inh-2=24
Cc1sc2nc(C3CC3)nc(NCCNS(C)(=O)=O)c2c1C | 5
Cc1nc2sc(C(c3cccc(F)c3)N3CCCC(C)C3)c(O)n2n1 (configuration not stated) | -9
CCc1cccc(CC)c1N(COC)C(=O)Cn1c(C(C)O)nc2ccccc21 (configuration not stated) | -6
CSCCC(NC(=O)c1ccccc1)C(=O)NCc1ccco1 (configuration not stated) | 0
c1ccc(CCc2nn3c(Cc4ccccc4)nnc3s2)cc1 | 90* | HIV RNase H inh-2=20
CCCCCCn1c(SCCCC)nc2c1c(=O)[nH]c(=O)n2C | -13
COC(=O)c1ccccc1NC(=O)c1ccc2c(c1)C(=O)N(Cc1ccco1)C2=O | 61* | HIV RNase H inh-2=94*
COC(=O)c1c(NC(=O)Cc2cccs2)sc(C)c1C | -43
Cc1ccccc1NC(=O)CSc1nc(N)c(C#N)c(-c2cccs2)c1C#N | 40

Screens as filed in PubChem.
